According to PubChem BioAssay AID485313 (National Center for Advancing Translational Sciences (NCATS), 2010):
The campaign covered roughly 320,000 compounds. About 7,600 (2.4%) were called active. Another 3% or so got no clear call; they are omitted. Calls come from the whole dose curve; as a rule, active = well fitted activation curve with a large enough effect; inconclusive = small, poorly fitted or top-dose-only effect; inactive = no such curve, though single readings can be large or run the other way. What follows is part of a selection rich in actives, with near analogues and random picks from the rest.

Experiment: qHTS Assay for NPC1 Promoter Activators; note: nearly all actives have a fitted effect of over 60% in size;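 for activation: reporter is driven by a mutant NPC1 promoter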
Details: Huh7 NPC1 promoter luciferase reporter, 24 h; series mostly up to 9.22 µM
Procedure, shortened: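 In 1536-well qHTS, Huh7 cells harboring an NPC1 promoter–luciferase construct received compound for 24 h; activation was quantified by luminescence following luciferase reagent addition.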
Potency is the fitted concentration of half-maximal effect.

Potency, inactive:
CCCC(=O)Nc1ccc2c(c1)nc(CCNC(=O)c1ccco1)n2C
Cc1cccc(NC(=O)c2cccnc2Cl)n1
CCN(CC(=O)Nc1ccccc1OC)C(=O)CC1CC2CCC1C2 (centres undefined)
CC(C)N(C(=O)CN1CCN(S(=O)(=O)c2ccc(Br)s2)CC1)C(C)C
Cc1ccc(Nc2nnc(SC(C)C(=O)NC3CC3)s2)cc1 (centres undefined)
Cc1[nH]n(C)c(=O)c1C(=O)c1c(-c2c(Cl)cccc2Cl)noc1C
CC(=O)c1cc(C#N)c(N2CC(C)OC(C)C2)nc1C (centres undefined)
Cc1nn(Cc2ccccc2)c(C)c1C(=O)N1CCN(CC(=O)Nc2ccccc2Cl)CC1
Cc1cccc(-c2oc3ccc(-c4ccc5c(c4)OCO5)cc3c2C#Cc2cncn2C)c1
N#Cc1c(NC(=O)CCCl)sc2c1CCCCC2
O=C(CN1CCN(C2CCS(=O)(=O)C2)CC1)N1N=C(c2ccc(Cl)cc2)CC1c1ccco1 (centres undefined)
O=C(COc1ccccc1O)NC1CCCC1
CN(C)c1ccnc2sc3c(=O)n(Cc4ccccc4)cnc3c12
O=C(N/N=C/c1cccc([N+](=O)[O-])c1)C1CC(=O)N(c2ccc(Br)cc2)C1 (centres undefined)
O=C(Nc1nc2cc3c(cc2s1)OCCO3)c1cccc(S(=O)(=O)N2CCOCC2)c1
COC(=O)c1ccc(COC(=O)CNC(=O)c2cccc(OC)c2)o1
c1ccc(-c2cc(-c3ccccc3)[nH]n2)cc1
Cc1ccc(C(=O)c2c(NC(=O)c3ccccc3)sc(C)c2C)cc1
CCc1c(C)nc2cc(-c3cccs3)[nH]n2c1=O
CCCCC(CC)C(=O)Nc1ccc(Cl)cn1 (centres undefined)
CCCC(=O)Nc1nc2ccc(NC(=O)c3c(F)c(F)c(OC)c(F)c3F)cc2s1
Cc1cccc(C(=O)NC(=S)N2CCN(c3ccc([N+](=O)[O-])cc3)CC2)c1
Cc1cc(/C=C(/C#N)C(=O)Nc2ccc(Cl)cc2)c(C)n1-c1cccnc1
CCn1nc(C(=O)Nc2ccc(N3CCOCC3)cc2)c2ccccc2c1=O
O=C(NNC(=O)c1cccc(S(=O)(=O)Nc2ccc(Cl)cc2)c1)c1ccc(=O)[nH]c1
COc1ccc(Cc2nc3ccc(C(=O)NCC4CCOCC4)cc3o2)cc1OC
O=C(c1cc(-c2ccc(Cl)cc2)on1)N1CCN(c2ccccc2)CC1
CCCCn1c(N)c(N(CC(C)C)C(=O)c2cnc(C)cn2)c(=O)[nH]c1=O
CCC(=O)Nc1ccc(C(=O)NNC(=O)c2ccc(Cl)cc2)cc1
Nc1ccn(C2CC(O)C(CO)O2)c(=O)n1 (centres undefined)
O=C(NCC#CCSc1nnc(-c2cccc3ccccc23)o1)c1cccs1
NC(=O)CSc1nnc(NC(=O)c2ccc(Br)o2)s1
CCN(CC(=O)Nc1ccc(OC)cc1)C(=O)CSCc1ccc(C)cc1
COc1ccc(CNC(=O)COc2ccccc2C(=O)c2cnn(-c3ccccc3)c2)cc1OC
CNc1nc(SC)nc(N(C#N)CC(=O)OC)n1
CC(C)(C)OC(=O)Nc1ccc([C@@H](NC(=O)OC(C)(C)C)C(=O)OC(C)(C)C)cc1
COc1ccc(NS(=O)(=O)c2cccc(C(=O)NCCc3ccc(S(N)(=O)=O)cc3)c2)cc1
CC(C)(C)OC(=O)NCCCCCNC(=O)c1nc[nH]c1C(=O)NCc1ccccc1
CCOC(=O)Cc1csc(SCC(=O)Nc2ccc(C)cc2F)n1
C=CCn1c(C)cc(C2=NNC(=NCC)SC2)c1C
NC(=O)COC(=O)/C=C/c1ccc2ccccc2n1
COc1ccc(C2Nc3ccccc3C(=O)N2c2ccc(F)cc2)cc1Cn1nnc2ccccc21 (centres undefined)
COC(=O)c1ccc(C23CC4(C2)[C@H](CN(Cc2cccnc2)[C@@H]4c2ccccc2)C3c2ccc(Cl)nc2)cc1 (some centres undefined)
O=S(=O)(c1cccs1)N1CCN(CCOc2ccccc2)CC1
COc1ccc(-c2cc(C(=O)NCCCN3CCCC3=O)c3ccccc3n2)cc1OC
O=C(CN(C(=O)c1csnn1)c1ccc(Br)cc1)NC1CCCC1
COc1ccc(F)cc1C(=O)COC(=O)c1n[nH]c(=O)c2ccccc12
Cc1ccc(NC(=O)CCCNC(=O)c2ccc(Cl)cc2)cc1S(=O)(=O)N1CCOCC1
Cc1nc(/N=C(\N)NC(=O)NC2CCCCC2)nc2ccccc12
CC(=O)Nc1ccc(NC(=O)CSc2nnnn2C2CCCCC2)cc1
CN(C)S(=O)(=O)c1ccc(C(=O)NCC2(N3CCOCC3)CCCCC2)cc1
Cc1ccn(CCC(=O)N2c3ccccc3CC2C)n1 (centres undefined)
COc1ccc(C(=O)NCc2ccc(Cl)cc2)cc1S(=O)(=O)N1CCCC1
CCOc1ccc(Nc2nc(Cl)nc(N3CCN(c4ccc(OC)cc4)CC3)n2)cc1
O=C(Nc1cccc(S(=O)(=O)Nc2ccc(Cl)cc2)c1)c1ccc2c(c1)OCCO2
O=C(COc1cccc(-n2cnnn2)c1)NCCC1=CCCCC1
Cc1ccc(C(=O)Nc2ccc(NC(=O)c3cccs3)cc2)c(C)c1
O=C(Nc1ccc(Cl)cc1)Nc1nnc(/C=C/c2ccccc2)s1
COC(=O)c1cc(Oc2ccc(S(=O)(=O)N3CCOCC3)cc2[N+](=O)[O-])cc(C(=O)OC)c1
CC(=O)Nc1ccc(NC(=O)CSc2nnc(C3CC3)n2-c2ccccc2)cc1
Cc1ccc(S(=O)(=O)N(Cc2ccc(Cl)cc2)c2ccccc2C(=O)NCc2cccnc2)cc1
CC(C)C(=O)Nc1c(O)c2ccccc2[nH]c1=O
NS(=O)(=O)c1ccc2nc(NC(=O)CS(=O)(=O)c3ccc(F)cc3)sc2c1
COc1ccc(NC(=O)Cn2cc(C(=O)c3ccncc3)c(=O)c3cc(C)ccc32)cc1Cl
COc1ccccc1-n1ccnc1SCC(=O)NC(C)(C)C
CN(CC(=O)Nc1ccc(Cl)c(C(F)(F)F)c1)C(=O)CCC(=O)c1ccccc1
COc1ccc(S(=O)(=O)Nc2ccc3cn[nH]c3c2)cc1[N+](=O)[O-]
Cc1csc(NC(=O)C2CCN(S(=O)(=O)c3ccccc3)CC2)n1
O=C(Nc1cc(C(F)(F)F)ccc1Cl)C(=O)N1CCCCC1
C(=N\n1cnnc1)/c1cccnc1
Cc1cc(C)c(C#N)c(SCC(=O)N(CC(C)C)C2CCS(=O)(=O)C2)n1 (centres undefined)
S=C(NNC(=S)NC1CC2CCC1C2)NC1CC2C=CC1C2 (centres undefined)
O=C(CSc1nnc(N2CCOCC2)n1-c1cccc(F)c1)N1CCN(c2ccccn2)CC1
COC(=O)Cc1ccc(OCC(=O)NC2CCCC2)cc1
CCN(C(=O)COC(=O)CCOc1cccc(C)c1)c1c(N)n(Cc2ccccc2)c(=O)[nH]c1=O
COc1ccc(OC)c(S(=O)(=O)n2c([N+](=O)[O-])cnc2C)c1
Cc1onc(-c2ccccc2)c1C(=O)N1CCN(S(=O)(=O)c2ccccc2C(F)(F)F)CC1
CCOC(=O)C1CCN(S(=O)(=O)c2ccc3c(c2)N(C(C)=O)CCO3)CC1
CN(CC(=O)Nc1cccc(F)c1)C(=O)CC1CCCC1
CCN(CC)S(=O)(=O)c1ccc(OC)c(NC(=O)CCc2c(C)noc2C)c1
COc1cccc(CNC(=O)CN2C(=O)NC(Cc3ccccc3)(c3ccccc3)C2=O)c1 (centres undefined)
CC(C)C(NC(=O)c1c(F)cccc1F)C(=O)NCc1ccncc1 (centres undefined)
COc1ccc(C(=O)NCC2CCCCC2)cc1S(=O)(=O)N1CCCC1

Potency, active:
O=C(Nc1ccon1)c1sc2ccccc2c1Cl 3980 nM
Cn1c(CCN2CCCCCC2)nc2cc(NC(=O)Nc3ccccc3)ccc21 4470 nM
OCCCN1c2ccccc2Nc2nnc(-c3ccccc3)cc21 2240 nM
CC(=O)Nc1cccc(C(=O)OCC(=O)c2ccc3c(c2)OCO3)c1 316 nM
COc1cccc(-c2nc3cc(C)ccc3o2)c1 3160 nM
CC(=O)c1cc(C#N)c(SCC(=O)C(C)(C)C)nc1C 3160 nM
Cc1noc(C)c1/C=N/Nc1ccc2ccccc2n1 2820 nM
CCN(CC)S(=O)(=O)c1ccc(-c2cn3ccc(C)cc3n2)cc1 1260 nM
O=C(c1cnn(-c2ccc(Cl)cc2)c1)c1ccccc1O 3550 nM
COc1ccc(-c2cn3ccc(C)cc3n2)cc1 112 nM
O=C(CNC(=O)c1ccccc1F)c1ccc(Br)cc1 398 nM
Cn1c(-c2ccc(F)cc2)cc2onc(-c3ccccc3Cl)c2c1=O 1580 nM
COc1ccc(N2C(=O)c3ccccc3NC2c2ccc(OC)c(CN3CCOCC3)c2)cc1 (centres undefined) 2820 nM
Cc1ccc(-c2nc3ccccc3[nH]2)cc1N 1580 nM
CCCCc1ccc(NC(=S)N2CCCC(CO)C2)cc1 (centres undefined) 1580 nM
CCCNC(=O)c1c(Cl)cnn1-c1ccc(C)cc1 2510 nM
Cc1nc2cc(NC(=O)Nc3cccc(F)c3)ccc2n1C 100 nM
c1ccc2[nH]c(-c3nc4ccccc4[nH]3)nc2c1 1260 nM
Brc1ccccc1C1N=C(c2ccccc2)NO1 (centres undefined) 3980 nM
CN(C(=O)c1ccccn1)c1nnc(-c2ccccn2)s1 2510 nM
O=C(NC1CCCCC1)c1ccc(-c2ccc(Cl)cc2)o1 3160 nM
